Measurements taken from PubChem BioAssay AID1159580 (chemical genetic matrix, 2015).
Several values for one entry are separate records, joined by “and”; a condition that tells them apart may be missing. Identical values can stand only once. Among all 5,500 compounds or so, about 2,000 (36%) were called active. About 18% were inconclusive and are not listed. No stated cut-off is given here; in the data, active means normalized growth mostly below about 0.91 (no sharp cut-off); inconclusive means no clear call, values can overlap the other calls; inactive means mostly above about 0.92. This is one part of the list.

Assay: chemical genetic growth profiling, strain panel (AID 1159580);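 further: tested at 20 µM; growth read once vehicle control cultures reached saturation at 30 °C; 1 = growth at the plate median or of vehicle wells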
Details: S. cerevisiae deletion strains, growth OD
[1] = locus YAL013W, strain DEP1, stronger effect = lower value
[2] = locus YMR263W, strain SAP30, stronger effect = lower value
[3] = locus YNL322C, strain KRE1, stronger effect = lower value

Measured: normalized growth

CNCCc1ccc(O)c(O)c1
active: locus YDR150W, strain NUM1, stronger effect = lower value 0.922
inactive: [1] 0.964 | locus YAL040C, strain CLN3, stronger effect = lower value 0.991 | locus YCL061C, strain MRC1 (second series), stronger effect = lower value 0.956 | locus YDR363W, strain ESC2, stronger effect = lower value 1.03 | locus YER002W, strain NOP16, stronger effect = lower value 1 | [2] 1 | locus YNL128W, strain TEP1, stronger effect = lower value 0.996 | locus YNL175C, strain NOP13, stronger effect = lower value 1 | locus YNL197C, strain WHI3, stronger effect = lower value 1.02 | locus YNL224C, strain SQS1, stronger effect = lower value 1 | [3] 0.979 | locus YOR083W, strain WHI5 (second series), stronger effect = lower value 0.976

CNC(C)[C@H](O)c1ccccc1 (stereo partly specified)
inactive: [1] 1 | locus YAL021C, strain ccr4, stronger effect = lower value 1.03 | locus YAL026C, strain drs2, stronger effect = lower value 1.01 | locus YAL030W, strain snc1, stronger effect = lower value 1.01 | locus YBL061C, strain skt5, stronger effect = lower value 1.02 | locus YBR009C, strain hhf1, stronger effect = lower value 0.977 | locus YBR021W, strain FUR4, stronger effect = lower value 1.07 | locus YBR023C, strain chs3, stronger effect = lower value 1.01 | locus YBR171W, strain sec66, stronger effect = lower value 0.993 | locus YBR229C, strain ROT2, stronger effect = lower value 1.01 | locus YBR231C, strain swc5, stronger effect = lower value 1.01 | locus YBR279W, strain paf1, stronger effect = lower value 1 | locus YCL011C, strain gbp2, stronger effect = lower value 1.01 | locus YCL016C, strain dcc1, stronger effect = lower value 1.04 | locus YCL029C, strain bik1, stronger effect = lower value 1 | locus YCL061C, strain MRC1, stronger effect = lower value 0.995 | locus YCL069W, strain vba3, stronger effect = lower value 0.986 | locus YCR088W, strain abp1, stronger effect = lower value 0.989 | locus YDL005C, strain med2, stronger effect = lower value 0.999 | locus YDL035C, strain GPR1, stronger effect = lower value 1.05 | locus YDL040C, strain nat1, stronger effect = lower value 1 | locus YDL074C, strain BRE1, stronger effect = lower value 1.02 | locus YDL101C, strain DUN1, stronger effect = lower value 1.01 | locus YDL134C, strain PPH21, stronger effect = lower value 1.04 | locus YDL185W, strain tfp1, stronger effect = lower value 0.991 | locus YDL192W, strain arf1, stronger effect = lower value 0.998 | locus YDR001C, strain nth1, stronger effect = lower value 0.996 | locus YDR069C, strain doa4, stronger effect = lower value 1.02 | locus YDR101C, strain arx1, stronger effect = lower value 1.02 | locus YDR137W, strain rgp1, stronger effect = lower value 1 | locus YDR159W, strain sac3, stronger effect = lower value 0.995 | locus YDR162C, strain NBP2, stronger effect = lower value 1.02 | locus YDR195W, strain ref2 1.01 | locus YDR297W, strain sur2, stronger effect = lower value 1.01 | locus YDR318W, strain mcm21, stronger effect = lower value 1 | locus YDR334W, strain swr1, stronger effect = lower value 0.983 | locus YDR335W, strain msn5, stronger effect = lower value 1.03 | locus YDR388W, stronger effect = lower value 0.995 | locus YDR392W, strain spt3, stronger effect = lower value 1.05 | locus YDR502C, strain sam2, stronger effect = lower value 0.997 | locus YEL003W, strain gim4, stronger effect = lower value 0.992 | locus YEL037C, strain rad23, stronger effect = lower value 0.986 | locus YEL061C, strain CIN8 (second series), stronger effect = lower value 0.993 | locus YEL061C, strain CIN8, stronger effect = lower value 1.02 | locus YER015W, strain faa2, stronger effect = lower value 1.01 | locus YER016W, strain bim1, stronger effect = lower value 1.03 | locus YER110C, stronger effect = lower value 0.986 | locus YER111C, strain swi4, stronger effect = lower value 1 | locus YER155C, strain BEM2 (second series), stronger effect = lower value 1.02 | locus YER155C, strain BEM2, stronger effect = lower value 1.01 | locus YER167W, strain BCK2, stronger effect = lower value 1.02 | locus YFR010W, strain ubp6, stronger effect = lower value 0.96 | locus YGL078C, strain dbp3, stronger effect = lower value 0.994 | locus YGL086W, strain mad1, stronger effect = lower value 1.01 | locus YGL167C, strain pmr1, stronger effect = lower value 1.01 | locus YGL173C, strain kem1, stronger effect = lower value 1.01 | locus YGL227W, strain vid30, stronger effect = lower value 0.994 | locus YGL240W, strain doc1, stronger effect = lower value 0.993 | locus YGL248W, strain PDE1, stronger effect = lower value 1.02 | locus YGL253W, strain hxk2, stronger effect = lower value 1.01 | locus YGR078C, strain PAC10, stronger effect = lower value 1.02 | locus YGR135W, strain pre9, stronger effect = lower value 0.986 | locus YGR229C, strain SMI1, stronger effect = lower value 1.02 | locus YGR252W, strain gcn5, stronger effect = lower value 0.98 | locus YHR013C, strain ard1, stronger effect = lower value 1.04 | locus YHR027C, strain rpn1, stronger effect = lower value 0.998 | locus YHR030C, strain SLT2, stronger effect = lower value 1.02 and 1.05 | locus YHR079C, strain IRE1 (second series), stronger effect = lower value 1 | locus YHR079C, strain IRE1, stronger effect = lower value 1.03 | locus YHR094C, strain hxt1, stronger effect = lower value 0.989 | locus YHR129C, strain ARP1, stronger effect = lower value 1.01 | locus YHR142W, strain chs7, stronger effect = lower value 1 | locus YHR200W, strain rpn10, stronger effect = lower value 0.999 | locus YIL066C, strain RNR3, stronger effect = lower value 1.03 | locus YIL073C, strain SPO22, stronger effect = lower value 0.991 | locus YIL125W, strain kgd1, stronger effect = lower value 1 | locus YIR030C, strain dcg1, stronger effect = lower value 1 | locus YJL092W, strain hpr5, stronger effect = lower value 1 | locus YJL095W, strain BCK1 (second series), stronger effect = lower value 1.01 | locus YJL095W, strain BCK1, stronger effect = lower value 1.01 and 1.06 | locus YJL115W, strain asf1, stronger effect = lower value 0.993 | locus YJL129C, strain trk1, stronger effect = lower value 1.01 | locus YJL134W, strain LCB3, stronger effect = lower value 1 | locus YJL154C, strain vps35, stronger effect = lower value 0.986 | locus YJL164C, strain tpk1, stronger effect = lower value 1.01 | locus YJL166W, strain qcr8, stronger effect = lower value 1.01 | locus YJL168C, strain set2, stronger effect = lower value 0.991 | locus YJL187C, strain SWE1 (second series), stronger effect = lower value 1.01 | locus YJL187C, strain SWE1, stronger effect = lower value 1.02 | locus YJR043C, strain POL32, stronger effect = lower value 1.04 | locus YJR066W, strain TOR1, stronger effect = lower value 0.972 | locus YKL009W, strain mrt4, stronger effect = lower value 0.992 | locus YKL068W, stronger effect = lower value 0.995 | locus YKL085W, strain MDH1 (second series), stronger effect = lower value 1.03 | locus YKL085W, strain MDH1, stronger effect = lower value 1.03 | locus YKL160W, strain elf1, stronger effect = lower value 1.05 | locus YKL190W, strain CNB1, stronger effect = lower value 1.01 | locus YKR001C, strain vps1, stronger effect = lower value 0.997 | locus YKR026C, strain gcn3, stronger effect = lower value 0.995 | locus YKR091W, strain srl3, stronger effect = lower value 1 | locus YLL001W, strain dnm1, stronger effect = lower value 1.02 | locus YLL026W, stronger effect = lower value 1.02 | locus YLL041C, strain sdh2, stronger effect = lower value 0.996 | locus YLR027C, strain aat2, stronger effect = lower value 1.02 | locus YLR039C, strain RIC1, stronger effect = lower value 0.978 | locus YLR058C, strain SHM2, stronger effect = lower value 1.01 | locus YLR102C, strain apc9, stronger effect = lower value 0.986 | locus YLR113W, strain HOG1, stronger effect = lower value 1.08 | locus YLR221C, strain rsa3, stronger effect = lower value 0.984 | locus YLR258W, strain gsy2, stronger effect = lower value 1.03 | locus YLR262C, strain YPT6 (second series), stronger effect = lower value 0.972 | locus YLR262C, strain YPT6, stronger effect = lower value 0.983 | locus YLR268W, strain sec22, stronger effect = lower value 0.993 | locus YLR320W, strain mms22, stronger effect = lower value 0.994 | locus YLR330W, strain CHS5, stronger effect = lower value 1.01 | locus YLR342W, strain FKS1 (second series), stronger effect = lower value 1.05 | locus YLR342W, strain FKS1, stronger effect = lower value 1.02 | locus YLR357W, strain rsc2, stronger effect = lower value 0.958 | locus YLR370C, strain arc18, stronger effect = lower value 1.03 | locus YLR371W, strain rom2, stronger effect = lower value 0.987 | locus YLR384C, strain iki3, stronger effect = lower value 0.995 | locus YLR418C, strain cdc73, stronger effect = lower value 1.01 | locus YML016C, strain PPZ1, stronger effect = lower value 1.01 | locus YML032C, strain rad52, stronger effect = lower value 1 | locus YML120C, strain ndi1, stronger effect = lower value 0.996 | locus YML124C, strain tub3, stronger effect = lower value 0.991 | locus YMR058W, strain fet3, stronger effect = lower value 0.999 | locus YMR078C, strain ctf18, stronger effect = lower value 0.989 | locus YMR125W, strain sto1, stronger effect = lower value 0.955 | locus YMR129W, stronger effect = lower value 1.02 | locus YMR205C, strain PFK2, stronger effect = lower value 1 | locus YMR223W, strain ubp8, stronger effect = lower value 0.998 | locus YMR231W, strain pep5, stronger effect = lower value 1 | [2] 1.01 | locus YMR307W, strain GAS1, stronger effect = lower value 1.17 | locus YNL067W, strain RPL9B, stronger effect = lower value 1 | locus YNL071W, strain lat1, stronger effect = lower value 0.991 | locus YNL183C, strain NPR1, stronger effect = lower value 0.982 | locus YNL209W, strain ssb2, stronger effect = lower value 0.999 | locus YNL233W, strain BNI4, stronger effect = lower value 1.02 | locus YNL248C, strain rpa49, stronger effect = lower value 0.969 | locus YNL250W, strain rad50, stronger effect = lower value 0.989 | locus YNL271C, strain bni1, stronger effect = lower value 0.982 | locus YNL298W, strain CLA4, stronger effect = lower value 1.02 | locus YNL307C, strain MCK1, stronger effect = lower value 1 | locus YNL322C, strain KRE1 (second series), stronger effect = lower value 1.01 | [3] 1.05 | locus YNR049C, strain mso1, stronger effect = lower value 0.996 | locus YNR052C, strain pop2, stronger effect = lower value 1 | locus YOL006C, strain TOP1, stronger effect = lower value 1.16 | locus YOL012C, strain htz1 1.33 | locus YOL147C, strain pex11, stronger effect = lower value 0.982 | locus YOR001W, strain rrp6, stronger effect = lower value 0.934 | locus YOR061W, strain CKA2, stronger effect = lower value 1.02 | locus YOR069W, strain VPS5, stronger effect = lower value 1.01 | locus YOR070C, strain gyp1, stronger effect = lower value 1.02 | locus YOR080W, strain dia2, stronger effect = lower value 1.01 | locus YOR083W, strain WHI5, stronger effect = lower value 1.04 | locus YOR106W, strain vam3, stronger effect = lower value 1.03 | locus YOR136W, strain idh2, stronger effect = lower value 1 | locus YOR144C, strain elg1, stronger effect = lower value 0.995 | locus YOR184W, strain ser1, stronger effect = lower value 1 | locus YOR231W, strain MKK1, stronger effect = lower value 1.06 | locus YOR265W, strain rbl2, stronger effect = lower value 1.01 | locus YOR270C, strain vph1, stronger effect = lower value 0.952 | locus YOR290C, strain snf2, stronger effect = lower value 1.06 | locus YOR316C, strain cot1, stronger effect = lower value 0.995 | locus YPL051W, strain arl3, stronger effect = lower value 1.03 | locus YPL055C, strain LGE1, stronger effect = lower value 1.01 | locus YPL078C, strain atp4, stronger effect = lower value 1.03 | locus YPL106C, strain sse1, stronger effect = lower value 1.04 | locus YPL240C, strain hsp82, stronger effect = lower value 0.992 | locus YPL256C, strain CLN2, stronger effect = lower value 1.04 | locus YPR119W, strain clb2, stronger effect = lower value 0.991 | locus YPR141C, strain kar3, stronger effect = lower value 0.985 | locus YPR163C, strain tif3, stronger effect = lower value 0.998 | locus YPR167C, strain met16, stronger effect = lower value 0.99 | strain wtn01, stronger effect = lower value 1
